JMJD2A Tudor inh: qHTS Assay for Inhibitors of JMJD2A-Tudor Domain. Potency, µM (highest dose often 114 µM), inactives show at the top dose activity change, negative = inhibition, most hits filed as inhibitors. 4.4% of 390,000 active. AlphaScreen JMJD2A-Tudor / H3K4me3 peptide binding. Lysine-specific demethylase 4A (Homo sapiens), O75164; note: % is set by controls: 0 for no effect and ±100 for the full control effect; nearly all actives have a fitted effect of over 50% in size
HP1b binding inh: HTS for Inhibitors of HP1-beta Chromodomain Interactions with Methylated Histone Tails. Chromobox protein homolog 1 (Homo sapiens), P83916. AID 540317, 2011. Potency, µM (titrated, usually from 114 µM), for the others: at the highest dose activity change, negative = inhibition, actives largely listed as inhibitors. 0.56% of 390,000 active. AlphaScreen HP1-beta / biotin-H3K9me3 peptide binding; note: nearly all actives have a fitted effect of over 70% in size
Target sequence (P83916 whole entry, looked up): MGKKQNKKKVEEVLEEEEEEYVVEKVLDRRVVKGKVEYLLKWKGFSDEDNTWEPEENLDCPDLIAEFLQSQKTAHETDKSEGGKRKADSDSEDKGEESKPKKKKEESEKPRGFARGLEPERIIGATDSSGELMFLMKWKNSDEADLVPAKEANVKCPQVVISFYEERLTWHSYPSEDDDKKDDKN
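AlphaScreen: HP1-beta (50 nM) preformed 30 min with biotin-H3(1-18)K9me3 peptide (50 nM) in PBS pH 7.4, 0.01% Tween-20. Compound added for 30 min at RT, then streptavidin donor/nickel chelate acceptor beads (10 ug/mL) for 30 min.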
PLK1 PBD block: qHTS for Inhibitors of PLK1-PDB (polo-like kinase 1 - polo-box domain): Primary Screen | Serine/threonine-protein kinase PLK1 (Homo sapiens), P53350 | Plk1 PBD binding of FITC phosphopeptide, fluorescence polarization | Potency, µM, without a hit: max response, negative = inhibition, actives largely listed as inhibitors | 2.8% of 360,000 active; note: series mostly up to about 57 µM; % is set by controls: 0 for no effect and ±100 for the full control effect; nearly all actives have a fitted effect of over 65% in size
G9a block: qHTS Assay for Inhibitors of Histone Lysine Methyltransferase G9a | G9a H3K9 monomethylation, AlphaScreen, 2 h | Potency, µM (series often up to 102 µM), for inactives: top-dose activity, negative = inhibition, usual class: inhibitors | 8.8% of 350,000 active | Histone-lysine N-methyltransferase EHMT2 (Homo sapiens), Q96KQ7 | AID 504332, 2011; note: % is set by controls: 0 for no effect and ±100 for the full control effect; nearly all actives have a fitted effect of over 75% in size
Target sequence (Q96KQ7 913-1193 limits assumed): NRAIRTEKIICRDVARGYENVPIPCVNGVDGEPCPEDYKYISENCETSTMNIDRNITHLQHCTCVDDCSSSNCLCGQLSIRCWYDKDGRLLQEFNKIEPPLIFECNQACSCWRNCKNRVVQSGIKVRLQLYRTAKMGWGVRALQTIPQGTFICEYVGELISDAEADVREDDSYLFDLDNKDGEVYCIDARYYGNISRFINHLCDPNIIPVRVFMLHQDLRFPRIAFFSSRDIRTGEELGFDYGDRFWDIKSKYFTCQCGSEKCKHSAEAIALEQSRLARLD
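AlphaScreen read-out: biotin-H3K9 peptide (500 nM) methylation by 20 nM enzyme with 20 uM SAM, 2 h at room temperature after 15 min compound preincubation; anti-monomethyl H3K9 antibody plus donor/acceptor beads, 10 min dark.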
VDR inh: Inhibitors of the vitamin D receptor (VDR): qHTS; VDR-SRC2-3 peptide fluorescence polarization, 2 h; Potency, µM, without a hit: max response, negative = inhibition, most hits filed as inhibitors; 0.93% of 400,000 active; AID 504847, 2011; note: % is set by controls: 0 for no effect and ±100 for the full control effect
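Measured by FP: displacement of SRC2-3 coactivator peptide from VDR by library compounds, following a two-hour ambient incubation.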
BAZ2B inh: qHTS Assay for Inhibitors of BAZ2B | Bromodomain adjacent to zinc finger domain protein 2B (Homo sapiens), Q9UIF8 | AlphaScreen BAZ2B-H3K14Ac peptide displacement | Potency, µM (doses to about 114 µM), for inactives: at the highest dose activity change, negative = inhibition, usual class: inhibitors | 4.4% of 360,000 active; note: % is set by controls: 0 for no effect and ±100 for the full control effect; nearly all actives have a fitted effect of over 60% in size
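Multi-concentration screen (max 110 uM) measuring displacement of acetylated histone H3 peptide from BAZ2B by AlphaScreen, using 50 nM protein, 50 nM peptide and 10 ug/mL streptavidin donor plus Ni-chelate acceptor beads.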
The depositor's hits bear a star; ? = inconclusive; . = no result given; ! = repeats disagree; [ ] = another dose, or the depositor's remark. This is a sample that favours compounds with a hit; in the whole collection about 11% have one here. Calls come from the whole dose curve; as a rule, active = well fitted curve in the direction sought with a large enough effect; inconclusive = small, poorly fitted or top-dose-only effect, or another doubt; inactive = no such curve, though single readings can be large; an effect the other way counts as inactive or inconclusive. Potency is the fitted concentration of half-maximal effect.

SMILES	JMJD2A Tudor inh	HP1b binding inh	PLK1 PBD block	G9a block	VDR inh	BAZ2B inh
Cc1cc(N2CCC(C(=O)NCCC(C)C)CC2)n2nc(C)c(-c3ccc(Cl)cc3)c2n1	-11%	34%	.	-27%[59 µM]	-25%	-7%
CCC1(C)Nc2ccccc2C(=O)N1O (stereo unspecified)	?	5%	-9%	50µM*	-7%	-10%
COc1cc(C)c2c(=O)cc(-c3ccccc3)oc2c1	.	.	.	.	-9%	.
CC(C)c1cnc2c(c1SCC(=O)Nc1ccc(OC(F)(F)F)cc1)c(=O)n(C)c(=O)n2C	-10%	29%[57 µM]	.	?	6%	3%
CCN(CC)S(=O)(=O)c1ccc(NN=C2CCN(C(C)C)CC2)c([N+](=O)[O-])c1	?	-28%	-1%	45µM*	1%	?
COc1cccc(-c2nc(SCC(=O)Nc3ccc4c(c3)OCO4)c(-c3ccccc3)[nH]2)c1	?	?	.	8.9µM*	5%	?
CC(=O)Nc1cccc(C(=O)/C=C/c2ccc(/C=C/C(=O)c3cccc(NC(C)=O)c3)cc2)c1	.	.	.	1%[59 µM]	.	1%
COc1ccc(-c2nnc(SCc3cc(=O)c4cc(C)cc(C)c4[nH]3)n2C)cc1	-14%	14%[57 µM]	.	0%[59 µM]	3%	5%
Nc1nc(CN2CCN(c3ccccn3)CC2)nc(Nc2ccc(Cl)cc2)n1	?	13%	-9%	50µM*	0%	50µM*
COC(=O)NNC(=S)Nc1ccc(Br)cc1	3%	69%	-7%	50µM*	21%	-11%
Cc1ccc(NC(=O)c2ccccc2)s1	14%	23%	-8%	25µM*	7%	-3%
Cc1ccc(NC(=O)COc2ccc(Br)cc2C)cc1	1%	24%	-9%	5%[59 µM]	-5%	-2%
COc1ccc(OCCCNCCc2ccccc2)cc1	-10%	27%	-11%	4%[12.7 µM]	2%	-25%
O=C(CCCn1c(=S)[nH]c2ccccc2c1=O)N1CCCCC1	56µM*	35%	-4%	?	6%	4%
O=C(CSc1ccc(-c2ccccn2)nn1)NC1CCCCC1	3.5µM*	30%	-5%	31%	8%	4µM*
CC(=O)Nc1sc2c(c1-c1nc3ccccc3s1)CN(C(C)C)CC2	-12%	39%	.	.	7%	.
CCn1c(C)c(C(C)=O)c(N2CCCCC2)nc1=S	-16%	30%	-18%	45µM*	-6%	14%
C/C=C(\C)[C@H](O)C[Si](C)(C)c1ccccc1	.	.	.	.	7%	.
COc1ccc(S(=O)(=O)NC2(C(F)(F)F)NC(=O)N(CCc3ccc(OC)c(OC)c3)C2=O)cc1 (stereo unspecified)	-10%	27%	-8%	50µM*!	5%	-17%
Cc1cccc(Nc2nc(N)nc(CN3CCN(c4ccccc4F)CC3)n2)c1	45µM*	-17%	-8%	.	-17%	.
Cc1ccccc1N1CCN(Cc2ccc(Br)o2)CC1	1µM*	?	?	10µM*	-23%	56µM*
COc1ccc(C(=O)CC(=O)c2ccccc2)cc1	158%	269%	-7%	.	15%	.
Cc1ccc(NC(=O)C2C3C=CC(O3)C2C(=O)O)c(C)c1 (stereo unspecified)	-10%	35%	-18%	40µM*	-4%	-2%
COc1cccc(S(=O)(=O)Nc2ccc3c(c2)C(=O)N(C)C[C@H](OC)[C@H](C)CN(Cc2ccccc2F)[C@@H](C)CO3)c1	.	.	4%	.	.	.
COc1cc2c(cc1OC)CN(CCC(C)c1ccc(Cl)cc1)CC2 (stereo unspecified)	-30%	9%	5%	.	5%	.
SMILES	JMJD2A Tudor inh	HP1b binding inh	PLK1 PBD block	G9a block	VDR inh	BAZ2B inh
Cc1cccc(CSc2nc3c(sc4ccccc43)c(=O)n2CCC(=O)NC(C)C)c1	-7%	65%	.	-7%[59 µM]	13%	18%
O=C(CN1CCN(c2ncccn2)CC1)NCc1ccccc1	-13%	37%	-1%	56µM*	13%	10%
OCc1ccc(-c2ccc(-c3ccc(CO)s3)o2)s1	.	.	.	1.6µM*	10µM*	.
COc1ccc(C2NC(=O)c3ccccc3N2)cc1OC (stereo unspecified)	15%	44%	-7%	-15%[59 µM]	2%	4%
CC(=O)OCC1=C(C(=O)O)N2C(=O)C(NC(=O)c3ccc(COc4ccc(Cl)cc4)o3)C2SC1 (stereo unspecified)	?	0%	?	?	45µM*	-19%
COc1ccc(Cl)cc1C(=O)Nc1nnc2n1CCS2	-28%	7%[57 µM]	.	?	7%	-20%
CCn1c(COc2ccc3c(c2)OCO3)nnc1SCC(=O)c1ccc(Cl)cc1	-10%	18%	-9%	50µM*	-13%	-1%
CCN(CC)C(=O)CSc1nc2c(sc(=S)n2-c2ccccc2)c(=O)n1-c1ccc(OC)cc1OC	?	?	3µM*	2µM*	25µM*	-16%
CCCC(=O)Nc1ncnc2c1ncn2[C@@H]1O[C@H]2COP(=O)(O)O[C@@H]2[C@@H]1OC(=O)CCC	.	.	.	24%[21.5 µM]	2%	.
O=C(COC(=O)c1cnc(Cl)c(Cl)c1)NCc1cccs1	22µM*	-3%	?	25%[0.0925 µM]	?	4%
O=C(c1cccc(Cl)c1)N1CCN(Cc2c[nH]c3ccccc23)CC1	3.5µM*	0%	-5%	7%	15%	4%
C#CCNC(=O)C1=C[C@H](c2coc3ccccc3c2=O)[C@@H](CCCO)[C@H](OCC)O1	-9%	34%	-8%	16%[12.7 µM]	-1%	-14%
CN1CCC(NC(=S)Nc2cccc([N+](=O)[O-])c2)CC1	-13%	6%	-20%	45µM*	-15%	-20%
CCOC(=O)COc1c(Br)cc(/C=C2\SC(=O)N(CC(=O)N3CCCC3)C2=O)cc1OC	?	-18%	17µM*	?	?	-25%
CCCNS(=O)(=O)c1ccc(NC(=O)c2ccccn2)cc1	20µM*	16%	3%	-7%	3%	0%
COc1cc(OC)cc(C(=O)NC2CCSc3ccccc32)c1 (stereo unspecified)	-29%	23%	-13%	?	3%	-13%
COc1ccc(C(=O)/C=C/NCc2ccc(F)cc2)cc1OC	-17%	10%	-4%	50µM*	-12%	-12%

Compound activity as filed in PubChem.
